Laboratory results: PMC11024108

Tests used:
Histone H2B type 1-M = Histone H2B type 1-M (UniProt Q99879); assay: cross-link between two proteins; cross-linking mass spectrometry
Beta-synuclein = Beta-synuclein (UniProt Q91ZZ3); assay: as above
[1] = target: Large ribosomal subunit protein eL24 (UniProt Q8BP67); assay: as above
[2] = target: Actin-related protein 2/3 complex subunit 2 (UniProt Q9CVB6); assay: as above
[3] = target: Large ribosomal subunit protein eL34 (UniProt Q9D1R9); assay: as above
[4] = target: Dihydropyrimidinase-related protein 1 (UniProt P97427); assay: as above
[5] = target: Dihydropyrimidinase-related protein 3 (UniProt Q62188); assay: as above
Histone H4 = Histone H4 (UniProt P62805); assay: as above
[6] = target: Large ribosomal subunit protein eL42 (UniProt P83881); assay: as above
[7] = target: Large ribosomal subunit protein eL24 (UniProt P83731); assay: as above
[8] = target: Large ribosomal subunit protein mL53 (UniProt Q96EL3); assay: as above
Histone H2A type 1-J = Histone H2A type 1-J (UniProt Q99878); assay: as above
[9] = target: AP-2 complex subunit beta (UniProt Q9DBG3); assay: as above
[10] = target: Actin-related protein 2/3 complex subunit 5 (UniProt Q9CPW4); assay: as above
[11] = target: Actin-related protein 2/3 complex subunit 5-like protein (UniProt Q9D898); assay: as above
[12] = target: L-lactate dehydrogenase B chain (UniProt P16125); assay: as above
[13] = target: Actin, alpha cardiac muscle 1 (UniProt P68033); assay: as above
Coronin-2B = target: T1, Coronin-2B (UniProt Q8BH44); assay: as above
T1 sequence: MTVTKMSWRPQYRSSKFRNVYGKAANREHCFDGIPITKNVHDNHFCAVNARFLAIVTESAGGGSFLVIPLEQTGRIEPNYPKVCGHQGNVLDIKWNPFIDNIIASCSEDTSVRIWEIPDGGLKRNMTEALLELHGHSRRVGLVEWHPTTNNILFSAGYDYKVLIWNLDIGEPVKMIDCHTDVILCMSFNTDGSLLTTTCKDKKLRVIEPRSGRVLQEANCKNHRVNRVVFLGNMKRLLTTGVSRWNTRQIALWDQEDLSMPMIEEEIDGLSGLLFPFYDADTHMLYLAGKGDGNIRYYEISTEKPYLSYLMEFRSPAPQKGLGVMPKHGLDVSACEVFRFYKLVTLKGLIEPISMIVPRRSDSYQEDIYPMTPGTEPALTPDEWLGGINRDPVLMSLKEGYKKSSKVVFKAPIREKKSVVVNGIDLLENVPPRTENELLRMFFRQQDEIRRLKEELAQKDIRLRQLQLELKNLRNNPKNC

Myosin-10 = Myosin-10 (UniProt Q61879); assay: as above
[14] = target: T2, Phosphatase and actin regulator 1 (UniProt Q2M3X8); assay: as above
T2 sequence: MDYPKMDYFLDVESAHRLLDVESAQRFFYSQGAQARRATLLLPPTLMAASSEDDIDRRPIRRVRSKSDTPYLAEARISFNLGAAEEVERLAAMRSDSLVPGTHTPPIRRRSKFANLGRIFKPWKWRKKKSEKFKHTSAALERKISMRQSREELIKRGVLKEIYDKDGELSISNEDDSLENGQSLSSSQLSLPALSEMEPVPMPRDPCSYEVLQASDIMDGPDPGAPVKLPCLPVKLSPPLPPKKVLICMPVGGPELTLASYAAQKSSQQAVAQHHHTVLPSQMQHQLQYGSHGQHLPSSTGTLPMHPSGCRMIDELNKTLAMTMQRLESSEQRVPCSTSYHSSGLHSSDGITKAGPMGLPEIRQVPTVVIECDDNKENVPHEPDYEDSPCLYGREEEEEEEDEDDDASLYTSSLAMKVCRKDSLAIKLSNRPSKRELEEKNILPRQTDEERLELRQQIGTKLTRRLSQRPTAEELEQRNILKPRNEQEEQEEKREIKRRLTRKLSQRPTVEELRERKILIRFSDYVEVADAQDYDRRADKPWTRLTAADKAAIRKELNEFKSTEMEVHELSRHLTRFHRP

Synaptopodin = target: T3, Synaptopodin (UniProt Q8CC35); assay: as above
T3 sequence: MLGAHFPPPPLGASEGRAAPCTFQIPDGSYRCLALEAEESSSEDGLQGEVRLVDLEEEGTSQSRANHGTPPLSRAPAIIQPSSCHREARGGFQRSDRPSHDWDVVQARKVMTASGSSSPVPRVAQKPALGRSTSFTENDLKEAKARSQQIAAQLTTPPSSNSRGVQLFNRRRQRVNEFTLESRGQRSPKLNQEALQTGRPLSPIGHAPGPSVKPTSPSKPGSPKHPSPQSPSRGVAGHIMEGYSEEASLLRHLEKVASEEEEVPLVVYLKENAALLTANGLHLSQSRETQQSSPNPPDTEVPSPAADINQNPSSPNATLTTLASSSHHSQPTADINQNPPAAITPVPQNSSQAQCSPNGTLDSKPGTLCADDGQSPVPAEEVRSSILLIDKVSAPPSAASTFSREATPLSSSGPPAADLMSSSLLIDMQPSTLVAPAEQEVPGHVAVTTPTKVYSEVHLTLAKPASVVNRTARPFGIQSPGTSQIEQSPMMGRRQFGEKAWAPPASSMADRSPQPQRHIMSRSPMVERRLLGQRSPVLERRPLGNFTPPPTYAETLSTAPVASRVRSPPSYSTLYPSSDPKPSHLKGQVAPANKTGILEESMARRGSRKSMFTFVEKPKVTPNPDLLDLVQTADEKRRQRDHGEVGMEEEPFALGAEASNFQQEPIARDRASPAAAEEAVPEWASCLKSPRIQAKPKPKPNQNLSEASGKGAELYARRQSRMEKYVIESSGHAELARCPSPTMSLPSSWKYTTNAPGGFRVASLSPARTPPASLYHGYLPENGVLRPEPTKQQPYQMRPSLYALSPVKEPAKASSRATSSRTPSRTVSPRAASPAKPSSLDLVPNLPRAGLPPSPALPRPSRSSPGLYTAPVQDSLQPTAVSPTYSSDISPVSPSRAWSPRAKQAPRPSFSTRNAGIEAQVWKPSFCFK

Tropomodulin-2 = target: T4, Tropomodulin-2 (UniProt Q9JKK7); assay: as above
T4 sequence: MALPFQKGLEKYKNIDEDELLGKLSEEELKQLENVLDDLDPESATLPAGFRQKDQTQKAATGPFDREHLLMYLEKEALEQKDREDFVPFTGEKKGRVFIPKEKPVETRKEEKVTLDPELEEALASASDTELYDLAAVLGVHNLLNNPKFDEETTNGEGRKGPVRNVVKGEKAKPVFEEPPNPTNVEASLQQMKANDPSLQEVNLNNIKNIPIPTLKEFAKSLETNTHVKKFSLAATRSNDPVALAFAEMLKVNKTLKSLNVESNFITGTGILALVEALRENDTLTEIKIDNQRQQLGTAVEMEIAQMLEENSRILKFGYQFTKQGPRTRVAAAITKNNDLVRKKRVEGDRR

Twinfilin-1 = Twinfilin-1 (UniProt Q91YR1); assay: as above
Twinfilin-2 = target: T5, Twinfilin-2 (UniProt Q9Z0P5); assay: as above
T5 sequence: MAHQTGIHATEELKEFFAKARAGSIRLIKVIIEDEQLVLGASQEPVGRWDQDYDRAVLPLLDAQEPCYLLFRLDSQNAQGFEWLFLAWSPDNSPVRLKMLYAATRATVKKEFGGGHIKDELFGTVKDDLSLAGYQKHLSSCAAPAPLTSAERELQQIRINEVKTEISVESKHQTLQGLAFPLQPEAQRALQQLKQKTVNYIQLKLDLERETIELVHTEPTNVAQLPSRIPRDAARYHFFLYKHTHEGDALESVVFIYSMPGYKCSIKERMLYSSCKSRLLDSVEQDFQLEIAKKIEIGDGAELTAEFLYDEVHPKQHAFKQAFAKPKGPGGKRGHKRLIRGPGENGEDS

Unconventional myosin-Va = Unconventional myosin-Va (UniProt Q99104); assay: as above
[15] = target: AP-2 complex subunit beta (UniProt P63010); assay: as above
[16] = target: AP-1 complex subunit beta-1 (UniProt Q10567); assay: cross-link between two proteins; co-fractionation; cross-linking mass spectrometry
Histone H2B type 1-L = Histone H2B type 1-L (UniProt Q99880); assay: cross-link between two proteins; cross-linking mass spectrometry
[17] = target: Large ribosomal subunit protein eL27 (UniProt P61353); assay: as above
[18] = target: Large ribosomal subunit protein eL30 (UniProt P62888); assay: as above
[19] = target: Large ribosomal subunit protein bL17m (UniProt Q9NRX2); assay: as above

Chain of AP-2 complex subunit sigma, P53680 (P53680 whole entry, one chain of several): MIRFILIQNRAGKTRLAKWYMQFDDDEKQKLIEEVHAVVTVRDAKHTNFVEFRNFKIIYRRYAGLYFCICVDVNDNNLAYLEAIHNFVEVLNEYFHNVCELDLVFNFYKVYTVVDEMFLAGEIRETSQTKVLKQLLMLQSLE
Chain of AP-2 complex subunit sigma, P62743 (P62743 whole entry, one chain of several): as the sequence (P53680 whole entry, one chain of several) above
Chain of AP-2 complex subunit beta (UniProt P63010) (P63010 whole entry, one chain of several): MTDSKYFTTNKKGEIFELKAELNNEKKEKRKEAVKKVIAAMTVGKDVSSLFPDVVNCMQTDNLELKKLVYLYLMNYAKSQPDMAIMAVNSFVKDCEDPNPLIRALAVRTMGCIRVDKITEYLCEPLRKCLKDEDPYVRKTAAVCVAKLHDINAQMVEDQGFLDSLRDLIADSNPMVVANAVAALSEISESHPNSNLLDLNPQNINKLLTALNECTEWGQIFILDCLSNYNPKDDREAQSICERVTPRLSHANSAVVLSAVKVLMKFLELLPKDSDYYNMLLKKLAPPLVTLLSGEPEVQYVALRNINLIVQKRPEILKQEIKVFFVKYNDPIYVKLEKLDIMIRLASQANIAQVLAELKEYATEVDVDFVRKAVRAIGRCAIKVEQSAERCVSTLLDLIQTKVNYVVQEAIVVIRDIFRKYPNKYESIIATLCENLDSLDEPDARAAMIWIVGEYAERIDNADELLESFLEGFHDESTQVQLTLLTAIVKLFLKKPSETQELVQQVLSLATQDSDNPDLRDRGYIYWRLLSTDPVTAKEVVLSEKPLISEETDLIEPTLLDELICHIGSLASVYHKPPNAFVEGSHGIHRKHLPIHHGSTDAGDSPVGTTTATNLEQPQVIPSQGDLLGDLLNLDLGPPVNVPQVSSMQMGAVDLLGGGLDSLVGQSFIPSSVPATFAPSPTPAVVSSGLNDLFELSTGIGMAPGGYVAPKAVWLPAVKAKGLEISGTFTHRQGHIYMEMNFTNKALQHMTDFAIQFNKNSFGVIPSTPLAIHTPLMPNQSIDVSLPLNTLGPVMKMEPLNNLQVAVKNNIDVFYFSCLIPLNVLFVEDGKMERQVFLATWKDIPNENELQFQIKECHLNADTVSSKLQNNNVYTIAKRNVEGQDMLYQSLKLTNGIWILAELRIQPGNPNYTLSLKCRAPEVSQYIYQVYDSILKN
Chain of AP-1 complex subunit beta-1 (Q10567 whole entry, one chain of several): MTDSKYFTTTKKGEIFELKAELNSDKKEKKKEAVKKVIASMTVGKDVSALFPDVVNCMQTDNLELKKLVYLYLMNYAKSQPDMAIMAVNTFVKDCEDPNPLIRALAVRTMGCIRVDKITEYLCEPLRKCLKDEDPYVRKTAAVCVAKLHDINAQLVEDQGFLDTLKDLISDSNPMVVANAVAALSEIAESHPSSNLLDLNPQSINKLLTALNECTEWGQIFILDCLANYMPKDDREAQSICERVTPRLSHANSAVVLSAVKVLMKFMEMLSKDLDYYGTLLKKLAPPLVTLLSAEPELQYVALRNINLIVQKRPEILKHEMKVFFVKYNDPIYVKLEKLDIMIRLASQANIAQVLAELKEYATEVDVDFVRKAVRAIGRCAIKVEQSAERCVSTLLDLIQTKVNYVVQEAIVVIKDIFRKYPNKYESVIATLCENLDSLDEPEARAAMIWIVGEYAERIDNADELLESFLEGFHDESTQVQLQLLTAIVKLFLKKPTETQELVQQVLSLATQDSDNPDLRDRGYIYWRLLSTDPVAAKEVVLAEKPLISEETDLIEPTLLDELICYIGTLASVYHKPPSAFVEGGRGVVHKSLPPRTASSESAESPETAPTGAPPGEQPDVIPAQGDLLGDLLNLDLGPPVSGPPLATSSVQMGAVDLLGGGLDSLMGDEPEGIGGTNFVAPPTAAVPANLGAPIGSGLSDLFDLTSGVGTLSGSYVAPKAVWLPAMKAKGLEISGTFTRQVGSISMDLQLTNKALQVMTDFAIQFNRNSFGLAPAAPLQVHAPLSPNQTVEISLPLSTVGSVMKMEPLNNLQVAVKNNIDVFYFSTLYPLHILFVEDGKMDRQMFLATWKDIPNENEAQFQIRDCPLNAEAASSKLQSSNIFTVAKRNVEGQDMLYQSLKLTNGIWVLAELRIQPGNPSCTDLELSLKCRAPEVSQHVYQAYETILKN
Chain of AP-2 complex subunit beta (UniProt Q9DBG3) (Q9DBG3 whole entry, one chain of several): as the sequence (P63010 whole entry, one chain of several) above, with A612T counted along it

Histone H4, P62805
listed as a hit (Histone H2B type 1-M): yes

Alpha-synuclein, O55042
listed as a hit (Beta-synuclein): yes

Small ribosomal subunit protein eS6, P62754
listed as a hit [1]: yes

Actin-related protein 3B, Q641P0
listed as a hit [2]: yes

Large ribosomal subunit protein eL8, P12970
listed as a hit [3]: yes

Dihydropyrimidinase-related protein 2, O08553
listed as a hit [4]: yes
listed as a hit [5]: yes

Histone H2B type F-S, P57053
listed as a hit (Histone H4): yes

Large ribosomal subunit protein uL5, P62913
listed as a hit [6]: yes

Large ribosomal subunit protein uL3, P39023
listed as a hit [7]: yes

Large ribosomal subunit protein uL10m, Q7Z7H8
listed as a hit [8]: yes

Large ribosomal subunit protein uL14, P62829
listed as a hit (Histone H2A type 1-J): yes

AP-2 complex subunit sigma, P62743
listed as a hit [9]: yes

Actin-related protein 2/3 complex subunit 4, P59999
listed as a hit [10]: yes
listed as a hit [11]: yes

L-lactate dehydrogenase A chain, P06151
listed as a hit [12]: yes

Actin, cytoplasmic 1, P60710
listed as a hit [13]: yes
listed as a hit (Coronin-2B): yes
listed as a hit (Myosin-10): yes
listed as a hit [14]: yes
listed as a hit (Synaptopodin): yes
listed as a hit (Tropomodulin-2): yes
listed as a hit (Twinfilin-1): yes
listed as a hit (Twinfilin-2): yes
listed as a hit (Unconventional myosin-Va): yes

AP-2 complex subunit sigma, P53680
listed as a hit [15]: yes
listed as a hit [16]: yes

Histone H2B type 1-C/E/F/G/I, P62807
listed as a hit (Histone H2B type 1-L): yes
listed as a hit (Histone H2B type 1-M): yes

Actin-related protein 3, Q99JY9
listed as a hit [2]: yes

Histone H2A type 1-C, Q93077
listed as a hit (Histone H2A type 1-J): yes

Large ribosomal subunit protein eL34, P49207
listed as a hit [17]: yes
listed as a hit [18]: yes

Large ribosomal subunit protein bL32m, Q9BYC8
listed as a hit [19]: yes

Large ribosomal subunit protein eL43, P61513
listed as a hit [18]: yes
